In PubChem BioAssay one finds z-score and composite z-score data, which are given here for four molecules.

The source made the active and inactive calls. Unless noted, the rule behind the calls is not given here.

Test [1] can be described thus: compound effects on lung adenocarcinoma cell viability – A549, calcein-AM fluorescence, 48 h, basal, profiling panel (AID 1162). Note: test concentration not given here. As to conditions: higher = more signal.
A short description of test [2]: compound effects on differentiated 3T3-L1 adipocyte viability – cell-based, 3T3-L1 adipocytes, calcein-AM fluorescence, 48 h, basal, profiling panel (AID 1163). Note: test concentration not given here. The conditions noted are these: 3T3-L1 adipocytes viability, higher = more signal.
The nature of test [3]: compound effects on hepatocellular carcinoma cell viability – HepG2, calcein-AM fluorescence, 48 h, basal, profiling panel (AID 1164). Note: test concentration not given here. As to conditions: higher = more signal.
Test [4] can be described thus: compound effects on multiple myeloma cell viability – MM1S, calcein-AM fluorescence, 48 h, basal, profiling panel (AID 1165). Note: test concentration not given here. As to conditions: higher = more signal.
A short description of test [5]: calcein-AM signal in unstimulated myeloma cells – cell-based, calcein-AM fluorescence, 48 h, PK04 Diversity Set, profiling panel (AID 1166).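 Note: cells grown under basal conditions without added stimulus; test concentration not given here.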 As to conditions: RPMI8226 myeloma viability, higher = more signal.
Test [6] in a line: JC-1 mitochondrial signal, unstimulated HepG2 cells – cell-based, JC-1 fluorescence, 24 h, 100 nL compound, profiling panel (AID 1167). Note: test concentration not given here. As to conditions: HepG2 mitochondrial potential, higher = more signal.
The nature of test [7]: JC-1 mitochondrial signal, unstimulated adipocytes – cell-based, JC-1 fluorescence, 3T3-L1 adipocytes, 24 h, 100 nL compound, profiling panel (AID 1168). Note: test concentration not given here. As to conditions: JC-1 mitochondrial fluorescence, higher = more signal, called active from +8 up or from −8 down.
Test [8] in a line: JC-1 mitochondrial signal, unstimulated myeloma cells – cell-based, JC-1 fluorescence, RPMI8226, 24 h, 100 nL compound, profiling panel (AID 1169). Note: test concentration not given here. The conditions noted are these: JC-1 mitochondrial potential fluorescence, higher = more signal.
The nature of test [9]: JC-1 mitochondrial signal, unstimulated MM1S myeloma – cell-based, JC-1 fluorescence, 24 h, 100 nL compound, profiling panel (AID 1170). Note: test concentration not given here. As to conditions: MM1S mitochondrial potential, higher = more signal.
A short description of test [10]: resazurin metabolic signal in A549 cells – cell-based, resazurin fluorescence, 24 h, PK04 Diversity Set, profiling panel (AID 1171). Note: test concentration not given here. The conditions noted are these: A549 viability, higher = more signal, called active from +8 up or from −8 down. A general note: The colour change of resazurin is a common sign of viable cells or microbes.
Test [11] is described as follows: resazurin metabolic signal in HepG2 cells – cell-based, resazurin fluorescence, 24 h, PK04 Diversity Set, profiling panel (AID 1172). Note: test concentration not given here. The conditions noted are these: HepG2 viability, higher = more signal.
Test [12] in a line: budding yeast growth changes without added modifier – OD600, strain BY4716, 24 h, basal condition, primary screen (AID 1173). As to conditions: S. cerevisiae BY4716 growth, OD600, 24 h; higher = more signal, called active from +8 up or from −8 down.
The nature of test [13]: viability profiling in MM1S myeloma cells – cell-based, resazurin fluorescence, basal, 24 h, PK04 Diversity Set, profiling panel (AID 1174). Note: test concentration not given here. The conditions noted are these: higher = more signal, called active from +8 up or from −8 down.
Test [14] addresses Dihydroorotate dehydrogenase (quinone), mitochondrial (Plasmodium falciparum (isolate 3D7)) (UniProt Q08210). As to the kind of experiment: inhibition of P. falciparum DHODH – biochemical, C-terminal His tag, absorbance 600 nm, primary screen (AID 1175).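 Note: recombinant parasite enzyme with a five histidine tag at its C terminus; test concentration not given here.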 The conditions noted are these: PfDHODH enzyme, DCIP absorbance 600 nm; higher = more signal, called active from +8 up or from −8 down.

The nature of test [15]: inhibition of PAO1 biofilm formation – strain PAO1, LB-PBS medium, absorbance 600 nm, primary screen (AID 1176). Note: test concentration not given here. The conditions noted are these: P. aeruginosa PAO1 growth/biofilm, A600, 12 h; higher = more signal.
Test [16] in a line: growth modulation of vineyard yeast isolate – strain RM11-1a, OD600, basal, 24 h, primary screen (AID 1177).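 Note: cultures grown under basal conditions with no added stressor; test concentration not given here.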 As to conditions: S. cerevisiae RM11-1a growth, OD600, 24 h; higher = more signal, called active from +8 up or from −8 down.
The nature of test [17]: growth of efflux-deficient E. coli DRC39 – strain DRC39, OD650, 24 h, E. coli filamentation inducers, primary screen (AID 1178).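 Note: growth measured as culture turbidity by optical density at 650 nm; test concentration not given here.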 As to conditions: E. coli DRC39 acrAB, higher = more signal, called active from +8 up or from −8 down.
The nature of test [18]: growth of efflux-deficient E. coli DRC39 – strain DRC39, OD650, 48 h, E. coli filamentation inducers, primary screen (AID 1179).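 Note: screen aims at cell division blockers that make cells filament.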 The conditions noted are these: E. coli DRC39 delta-acrAB growth, higher = more signal, called active from +8 up or from −8 down.
Test [19] in a line: viability profiling in RPMI8226 myeloma cells – cell-based, resazurin fluorescence, basal, 24 h, PK04 Diversity Set, profiling panel (AID 1180).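 Note: RPMI8826 multiple myeloma cell line at 5000 cells per well; test concentration not given here.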 The conditions noted are these: higher = more signal.
Test [20] concerns the target E3 ubiquitin-protein ligase XIAP (Homo sapiens) (UniProt P98170). As to the kind of experiment: small molecules binding XIAP protein – biophysical, small-molecule microarray, fluorescence 635 nm, primary screen (AID 1181).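 Note: score merges 667 nm emission and signal to noise over triplicate slides.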 The conditions noted are these: higher = more signal.

Chain of E3 ubiquitin-protein ligase XIAP (Homo sapiens) (P98170 whole entry, looked up): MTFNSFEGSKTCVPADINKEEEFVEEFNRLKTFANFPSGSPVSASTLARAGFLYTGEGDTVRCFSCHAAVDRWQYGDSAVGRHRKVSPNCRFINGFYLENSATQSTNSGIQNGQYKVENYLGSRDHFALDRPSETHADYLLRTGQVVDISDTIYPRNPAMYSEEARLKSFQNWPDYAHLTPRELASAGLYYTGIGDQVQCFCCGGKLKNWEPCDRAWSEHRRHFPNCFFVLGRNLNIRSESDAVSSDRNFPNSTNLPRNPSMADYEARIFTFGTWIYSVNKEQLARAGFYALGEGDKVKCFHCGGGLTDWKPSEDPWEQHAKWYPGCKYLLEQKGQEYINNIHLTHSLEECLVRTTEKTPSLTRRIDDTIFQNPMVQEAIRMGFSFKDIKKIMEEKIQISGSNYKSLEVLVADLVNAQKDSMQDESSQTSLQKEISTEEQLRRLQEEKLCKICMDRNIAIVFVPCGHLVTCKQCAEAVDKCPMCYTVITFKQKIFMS
Chain of Dihydroorotate dehydrogenase (quinone), mitochondrial (Plasmodium falciparum (isolate 3D7)) (Q08210 whole entry, looked up): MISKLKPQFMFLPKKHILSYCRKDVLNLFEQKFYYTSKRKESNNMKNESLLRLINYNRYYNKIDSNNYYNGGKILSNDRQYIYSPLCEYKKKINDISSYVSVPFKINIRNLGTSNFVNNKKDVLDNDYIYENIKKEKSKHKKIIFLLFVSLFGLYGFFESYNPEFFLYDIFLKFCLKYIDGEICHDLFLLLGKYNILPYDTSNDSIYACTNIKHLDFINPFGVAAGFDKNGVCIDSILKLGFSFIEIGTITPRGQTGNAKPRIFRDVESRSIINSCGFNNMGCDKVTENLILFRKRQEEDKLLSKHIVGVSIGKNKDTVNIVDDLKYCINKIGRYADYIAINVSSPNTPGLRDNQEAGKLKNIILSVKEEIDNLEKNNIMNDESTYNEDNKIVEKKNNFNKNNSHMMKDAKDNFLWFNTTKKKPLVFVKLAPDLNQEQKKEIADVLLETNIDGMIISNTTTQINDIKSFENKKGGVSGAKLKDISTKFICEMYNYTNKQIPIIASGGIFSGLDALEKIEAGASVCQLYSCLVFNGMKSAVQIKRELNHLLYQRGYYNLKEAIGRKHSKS

As to `C[C@]1(C(=O)NCC(F)(F)F)c2ccccc2C(=O)N(Cc2cc(C(F)(F)F)cc(C(F)(F)F)c2)[C@H]1c1ccc(CO)cc1`, the z-score in [1] is 1.82; in [2], 0.441; in test [3], 1.51; in test [4] it was 0.24; in test [5] it was 1.11; in test [6], 1.23. For the same molecule, the z-score in [7] was 0.436 (inactive); in test [8], 0.412; in [9] it was 0.0741; in test [10], 0.476 (inactive); in [11], 0.373; in [12], -0.234 (inactive). Moreover, the z-score in test [13] is 1.2 (inactive); in test [15], 0.5 (inactive); in test [16], 0.507 (inactive); in test [17] it was 0.712 (inactive); in test [18] it was 0.827 (inactive); in [19], 1.13. For the same molecule, the composite z-score in test [14] was -0.954 (inactive); in [20], -0.0099.

`O=C1O[C@H](c2ccccc2)[C@H](c2ccccc2)N2[C@H]1[C@@H](C(=O)Nc1nc3ccccc3s1)[C@]1(C(=O)Nc3ccccc31)[C@H]2c1ccccc1OCCO`: the z-score is -1.59 in test [1]; 0.842 in test [2]; -1.97 in test [3]; -1.61 in test [4]; -3.67 in test [5]; -2.27 in [6]. In addition, the z-score in test [7] is 4.1 (inactive); in [8], -1.16; in test [9], -1.37; in [10], -2.35 (inactive); in test [11], 0.551; in test [12], 0.448 (inactive). For the same molecule, the z-score in test [13] is -1.93 (inactive); in test [15], 2.76 (inactive); in test [16] it was 2.72 (inactive); in [17], -0.0179 (inactive); in test [18] it was -0.145 (inactive); in [19] it was -3.31. Besides, the figures for the composite z-score in test [14] and in test [20] were 0.386 (inactive) and -0.128, respectively.

For the molecule `C=CCNC(=O)[C@H]1[C@@H]2C(=O)O[C@@H](c3ccccc3)[C@@H](c3ccccc3)N2[C@@H](c2ccc(OCCO)cc2)[C@]12C(=O)N(C(=O)OCCOC)c1ccc(C#CCC(C(=O)OC)C(=O)OC)cc12`, the z-score in test [1] was 1.32; in test [2], 0.0681; in test [3] it was 0.811; in test [4], 0.495; in test [5], -0.749; in test [6], -0.517. Further, the z-score in [7] is 0.566 (inactive); in test [8], -0.82; in [9] it was -1.58; in test [10], -0.0048 (inactive); in [11], -0.181; in test [12] it was 1.71 (inactive). The z-score is -0.374 (inactive) in test [13]; 1.5 (inactive) in [15]; 2.76 (inactive) in test [16]; 0.321 (inactive) in test [17]; 0.475 (inactive) in [18]; -1.31 in test [19]. In addition, the composite z-score in test [14] was 0.0899 (inactive); in [20], 0.0899.

With `[N-]=[N+]=NCc1ccccc1[C@H]1OC(c2ccc(OCCCO)cc2)=N[C@@]1(Cc1ccccc1N=[N+]=[N-])C(=O)N1CCOCC1`, the z-score in test [1] is -0.612; in test [2], -0.182; in test [3], -0.659; in [4] it was -2.69; in test [5], -3.44; in test [6] it was -1.26. The z-score in test [7] is -0.866 (inactive); in test [8], -1.11; in [9], -2.14; in test [10], -0.772 (inactive); in test [11], -0.317; in [12], -0.783 (inactive). The z-score was -2.46 (inactive) in test [13]; 0.438 (inactive) in [15]; 1.43 (inactive) in test [16]; -0.33 (inactive) in test [17]; -0.799 (inactive) in test [18]; -2.58 in test [19]. For the same molecule, the values for the composite z-score in test [14] and in test [20] were 1.03 (inactive) and 0.122, respectively.
